Screening results from PubChem BioAssay.
Shown are actives, neighbours in structure and some others; about 2.8% of the full set was active somewhere.
KDM5B inhibitor = KDM5B demethylase inhibition; KDM5B demethylase, FDH-coupled NADH fluorescence (FDH is formaldehyde dehydrogenase); Potency, µM (titrated, usually from 57.7 µM), usual class: inhibitors; actives 2.6% (n = 220,000); AID 1347165; active = well fitted inhibition curve with a large enough effect; inconclusive = small, poorly fitted or top-dose-only effect; inactive = no such curve, though single readings can be large or run the other way; also: nearly all actives have a fitted effect of over 70% in size
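Measured: NADH fluorescence change, 30 min, RT. System: KDM5BΔAP 200 nM final, H3K4me3 peptide, α-KG, Fe(II), ascorbate, NAD⁺ plus FDH, pH 7.5 HEPES. Compounds: titrated, 10 min pre-incubation with enzyme.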
IP6K1 inhibitor = blocks human inositol hexakisphosphate kinase 1; IP6K1 kinase, ADP-Glo luminescence, 2 h; active compounds read low; activity change, % (series mostly up to about 58 µM); actives 0.81% (n = 140,000); AID 1645851; in the data active = activity change below about -25%
Target sequence (Q92551 whole entry, looked up): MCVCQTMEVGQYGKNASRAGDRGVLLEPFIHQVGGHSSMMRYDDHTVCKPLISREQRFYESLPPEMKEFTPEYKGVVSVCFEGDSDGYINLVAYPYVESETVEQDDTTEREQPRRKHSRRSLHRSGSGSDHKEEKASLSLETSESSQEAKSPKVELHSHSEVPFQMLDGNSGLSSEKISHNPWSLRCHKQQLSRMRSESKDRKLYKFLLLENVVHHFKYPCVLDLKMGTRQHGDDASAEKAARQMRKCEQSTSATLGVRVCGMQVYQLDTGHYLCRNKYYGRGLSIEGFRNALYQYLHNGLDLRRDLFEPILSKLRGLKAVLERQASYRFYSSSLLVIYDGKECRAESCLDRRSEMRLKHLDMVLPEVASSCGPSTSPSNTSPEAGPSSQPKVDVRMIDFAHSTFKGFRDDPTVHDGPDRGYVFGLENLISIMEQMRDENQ
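ADP-Glo luminescence measures ADP made by human IP6K1 during a 2 h RT reaction with ATP/IP6 (mix at 1.3 mM/130 uM); top library doses 57.5 and 19.1 uM final.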
Numbers stand for hits; n = inactive; u = inconclusive; x = no result given.

SMILES | KDM5B inhibitor | IP6K1 inhibitor
CCCCNC(=O)c1nnn2cc(-c3ccc(Cl)cc3)[nH]c(=O)c12 | 8.91µM | n
COc1cccc(CN2CCCCCCNC(=O)[C@@H]3C[C@@H](C(=O)N4CCc5ccccc5C4)C[C@@H]32)c1 | u | n
CN(c1ncnc2scc(-c3ccc(F)cc3)c12)C1CCCCC1 | n | x
O=c1c(Cl)c(N2CCN(Cc3nnc(-c4ccc(Cl)cc4)o3)CC2)cnn1-c1ccccc1 | n | x
CN(C)C(=O)c1cc(-c2ccc(S(C)(=O)=O)cc2)nc2c1cnn2C | u | n
COc1ccc(-c2noc([C@@H]3C[C@@H](O)CN3Cc3cc4ccccc4o3)n2)cc1 | 31.6µM | n
CC(C)NC(=O)N[C@H]1C[C@H]2C(=O)NC[C@@H](CCC(=O)N3CCN(c4ccccc4)CC3)N2C1 | u | n
COc1ccc2c(c1)CCN=C2C[C@H]1CN(C(=O)C(=O)O)CC[C@H]1CC(=O)O | 28.2µM | n
COc1ncc(-c2ccc3ncn(-c4ccc(F)cc4F)c(=O)c3n2)cn1 | 40µM | n
COc1cc(OC)c(OC)cc1/C=C1\Oc2cc(OS(=O)(=O)c3ccccc3)ccc2C1=O | n | x
CC(C)c1noc(-c2ccn3c(CNC(=O)c4ccco4)nnc3c2)n1 | 28µM | n
COc1ccc2nc([C@H]3CCN(Cc4ccc(F)cc4)C3)[nH]c2c1 | u | n
COc1cccc(CN2CCCC3(COc4ccccc4C(=O)N3)C2)c1 (stereo unspecified) | 35µM | n
c1ccc(-c2cc3c(cn2)NCCN(CC2CC2)C3)cc1 | 35.5µM | n
Cc1cccc(-c2cccc(CN3CCC(NC(=O)c4ccccc4)CC3)c2)c1 | x | n
CN(C)C[C@@H]1CN(C)C[C@H]1NC(=O)c1cnccn1 | n | n
COc1ccc(-c2ccnc(N[C@H]3CO[C@H]4[C@@H]3OC[C@@H]4NC(=O)NCc3ccccc3)n2)cc1 | 25µM | n
CCn1c(=O)c2cc(C(=O)N(C)c3ccccc3C)sc2c2ccccc21 | n | x
CCOc1ccc(N2C(=O)N(CC(=O)NC(C)CC)c3ccccc3S2(=O)=O)cc1 (stereo unspecified) | n | x
O=C(c1nc(-c2ccc(F)cc2)c2ccccn12)N1CCCC1 | n | n
CC(=O)Nc1c(-c2ccc(Cl)cc2)c(C)nn1-c1ccc(C(=O)NCc2cccnc2)cc1 | n | x
CCC(C)(C)C(=O)N1CCC2(CC1)CC(N(Cc1ccc(F)cc1)C1CC1)CCO2 (stereo unspecified) | n | n
Cc1oc(-c2ccc3ccccc3c2)nc1CN1CCNC(=O)C1 | 28µM | n
COC1CN(c2cccc(F)c2)C12CCN(C(=O)C1(c3ccccc3)CC1)CC2 (stereo unspecified) | x | n
O=C(O)C(Cc1cc(I)c(O)c(I)c1)c1ccccc1 (stereo unspecified) | x | n
SMILES | KDM5B inhibitor | IP6K1 inhibitor
C1CCC(NCC2CCN(C3CC3)C2)C1 (stereo unspecified) | n | x
O=C(CCC1CCCN(S(=O)(=O)c2ccccc2)C1)N1CCN(c2ccccn2)CC1 (stereo unspecified) | 22.4µM | n
COc1ccc2c(=O)c(Oc3cc(C)cc(C)c3)coc2c1 | n | x
COc1cccc(-c2cc3c(=O)n(CCNC(=O)c4cccc5[nH]ccc45)ccn3n2)c1 | 25µM | n
CS(=O)(=O)Oc1ccc2c(=O)c(-c3ccc(Cl)cc3)c(C(F)(F)F)oc2c1 | n | x
COc1ccc(-c2cn(C)c(=O)n3cc(CN4CCNC(=O)C4)nc23)cn1 | u | n
O=C(NCc1cccc(Cl)c1)C(=O)Nc1cccc2[nH]ccc12 | n | x
CCC(C(=O)NCCn1ccn2nc(-c3cccc(OC)c3)cc2c1=O)c1ccccc1 (stereo unspecified) | n | n
Cc1ccsc1C(=O)N[C@@H]1CN(c2ncccn2)C[C@H]1CN(C)C | 32µM | n
Cc1ccc2c(CC(=O)N(Cc3cccs3)C3CC3)coc2c1C | n | x
Cc1ccc(C(=O)COC(=O)c2cc3ccccc3oc2=O)cc1C | n | x
COc1cc2c(cc1OC)C(C[C@H]1CN(C(=O)c3cccn3C)CC[C@H]1CC(=O)O)=NCC2 | 31.6µM | n
Cn1nc(C2CCCC2)cc1NC(=O)c1ccccc1F | x | n
CC(=O)N1CCCN(C(=O)c2ccc3c(c2)NC(C)(CCCCc2ccccc2)CO3)CC1 (stereo unspecified) | n | n
O=C(c1ccco1)N1CCCC(c2nn[nH]n2)C1 (stereo unspecified) | 22.4µM | n
CCc1ccc(C(=O)NCc2nnc3cc(-c4nc(C(C)C)no4)ccn23)cc1 | n | n
CN1CCC(NC(=O)C2(C)CN(Cc3ccccc3)Cc3ccc(Nc4ccccc4)nc32)CC1 (stereo unspecified) | u | n
CS(=O)(=O)N(CC(=O)Nc1ccc2c(c1)OCO2)c1cccc(Cl)c1Cl | n | x
Cc1cccc(-c2noc([C@@H]3C[C@@H](O)CN3Cc3cccc(C#N)c3)n2)c1 | n | n
CN(C)CCNC(=O)c1nc2nc(-c3ccccc3)c(-c3cccc(CO)c3)cc2n1C | 10µM | n
O=C1COCCN1c1cc(-c2ccccc2)cn2cncc12 | x | n
COc1ccc(C(=O)N[C@@H]2CCC[C@@H]2C(=O)NCc2ccc(C)c(C)c2)cc1 | n | n
Cc1ccc(CNC(=O)C2(CCO)CCN(Cc3ccccc3)C2)o1 (stereo unspecified) | n | n
Cc1[nH]c2ccc(C(=O)N(C)CCOc3ccccc3)cc2c1C | n | x
CN1CCN(CCNC(=O)c2ccc(-c3ccc(N4CCCCCC4)nc3)cc2)CC1 | 22µM | n
SMILES | KDM5B inhibitor | IP6K1 inhibitor
COc1ccc(-c2ccnc3nc(CCc4ccc(OC)c(OC)c4)nn23)c(F)c1 | u | n
COc1cc(F)ccc1-c1cc(C(=O)NCc2cccnc2)c2c(c1)N(C)CCO2 | 28µM | n
CCc1ccc(-n2nnc(C(=O)Nc3nccs3)c2C)cc1 | n | x
Cc1ccc(S(=O)(=O)N2CCC(n3cnnc3-c3ccccc3)CC2)cc1Cl | x | n
O=C1NC2(CCCN(Cc3ccsc3)C2)COc2ccccc21 (stereo unspecified) | u | n
CC(=O)Nc1ccc(NC(=O)c2cnc3ccccc3n2)cc1 | n | x
COc1cccc(CCC(=O)N[C@@H]2COCC[C@@H]2Oc2cccc(F)c2)c1 | n | n
CNC(=O)[C@H]1C[C@]2(CCCCN(C)C2=O)N(C(C)=O)[C@H]1c1ccco1 | x | n
Cc1c(Cl)cccc1NC(=O)c1nc2ccccc2nc1N1CCN(C)CC1 | n | x
COc1cccc(CN2CCCCCCNC(=O)[C@@H]3CCC[C@@H]32)c1 | u | n
O=C(NCc1ccc(F)cc1F)c1cc2n(n1)CC(c1ccc3c(c1)OCO3)OC2 (stereo unspecified) | 28µM | n
CCOCCNC(=O)C1CCCN1c1nccc(Nc2ccccc2F)n1 (stereo unspecified) | x | n
COc1ccc(CN2CCC[C@H]2c2nc(-c3cncnc3N)no2)c(O)c1 | 31.6µM | n
CN(C)c1ccc(C(=O)N2CCN(c3nnc4ccccn34)CC2)cc1 | 18µM | n
Cc1ccccc1-c1nc2cnccn2c1NCCC(=O)NC1CCCCC1 | 28.2µM | n
CCOC(=O)[C@H]1C[C@]2(CCCCN(CCO)C2=O)N(C(=O)CC2CCCC2)[C@H]1c1ccco1 | x | n
Cc1ccccc1C(=O)N1CCC(N2C(=O)c3c(c(C)nn3-c3ccccc3)C2C)C1 (stereo unspecified) | x | n
O=C(Cc1cccs1)N1CCCn2cc(-c3ccccc3F)nc21 | u | n
CN(C)c1ccc(-c2ccnc(N[C@H]3CO[C@H]4[C@@H]3OC[C@@H]4NC(=O)NCc3ccccc3)n2)cc1 | 28µM | n
c1ccc(Nc2cc3c(cn2)NCCN(Cc2ccsc2)C3)cc1 | 35µM | n
COc1ccc(OC)c(NC(=O)COC(=O)c2sccc2C)c1 | n | x
CC1(C(=O)NCc2ccco2)CN(Cc2ccccc2)Cc2ccc(N3CCOCC3)nc21 (stereo unspecified) | 16µM | n
COC(=O)NC1CCN(c2nc3ncccc3o2)CC1 | 35µM | n
